An excerpt weighted towards active compounds, which were near 2.6% of everything screened.
TAG inh – inhibitors of triacylglycerol accumulation. H9c2 cells, Nile Red lipid (TAG) fluorescence; cells loaded with 200 µM oleic acid. inhibition, % at 12.5 µM. 0.66% of 230,000 active. AID 651582;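 active = pattern-corrected inhibition of lipid staining of at least 50% with the nuclear-stain viability signal not falling by more than 50%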
Jurkat NFkB inh – lowers PMA/ionomycin-induced NF-kB signal in Jurkat cells; PMA/ionomycin-induced NF-kB luciferase reporter, luminescence; inhibition, % at 4 µM; 0.53% of 330,000 active; in the data active = inhibition above about 50%
Gli-Sufu antag – blocks Gli-Sufu signaling in a luciferase reporter | Sufu-KO-LIGHT fibroblasts, Gli luciferase reporter luminescence | inhibition, % at 5 µM | 0.74% of 340,000 active;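 active = inhibition above about 55%, limit read from the data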
697 NFkB inh – inhibitors of the PMA/ionomycin-induced NF-kB reporter in 697 B cells | inhibition, % at 4 µM | 697 B-cell NF-kB luciferase reporter, 16 h | 0.33% of 330,000 active; in the data active = inhibition above about 35%
COUP-TFII inh – inhibitors of human COUP-TFII (NR2F2). inhibition, % at 8.6 µM. AID 686940. HEK293T NGFI-A luciferase reporter, luminescence. 0.7% of 370,000 active. P24468;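 active = inhibition above a per-plate cutoff, mean inhibition of test wells between control levels plus 3 SD, cut at about 38% in these data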;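 also: cells cotransfected with COUP-TFII expression vector driving the NGFI-A reporter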
Target sequence (P24468 whole entry, looked up): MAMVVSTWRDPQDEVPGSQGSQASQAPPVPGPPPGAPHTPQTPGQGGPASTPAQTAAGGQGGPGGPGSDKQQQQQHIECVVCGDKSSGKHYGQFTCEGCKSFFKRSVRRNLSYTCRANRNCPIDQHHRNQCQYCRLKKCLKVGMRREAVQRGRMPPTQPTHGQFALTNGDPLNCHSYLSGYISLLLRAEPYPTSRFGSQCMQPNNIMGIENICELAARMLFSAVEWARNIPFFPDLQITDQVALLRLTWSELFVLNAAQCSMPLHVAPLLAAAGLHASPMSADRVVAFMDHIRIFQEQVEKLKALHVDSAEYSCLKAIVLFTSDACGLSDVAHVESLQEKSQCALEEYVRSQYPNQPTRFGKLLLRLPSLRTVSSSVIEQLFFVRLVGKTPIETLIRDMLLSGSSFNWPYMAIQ
H9c2 protect – modulators protecting cardiomyocytes from myocardial damage | H9c2 cardiomyocytes, H2O2 injury protection, ATPLite, 2 h | protection from H2O2 cell death, % at 20 µM | 0.63% of 360,000 active | AID 588492;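 active = compounds giving at least 50% protection of heart cells from peroxide-induced death in the single-dose screen, raw or plate-pattern-corrected value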
Gli antag conf – Gli-SUFU antagonism confirmation, single concentration | Sufu-KO-LIGHT cells, Gli luciferase reporter, luminescence | 40% of 2,500 active | inhibition, % at 5 µM | shares compounds with Gli-Sufu antag;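 active = mean inhibition at 5 µM reaching about 45%, limit read from the data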
SufuKO cytotox – cytotoxic in Gli-SUFU antagonist counter-screen | shares compounds with Gli-Sufu antag | Sufu-KO-LIGHT cells cytotoxicity, ATP luminescence | cytotoxicity, % at 5 µM | 32% of 2,500 active | AID 651994;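 active = mean cytotoxicity at 5 µM above about 25%, limit read from the data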;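 also: cells exposed to compound overnight for roughly 16 to 18 hours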
Wnt3a counter – counter-screen for Gli-SUFU antagonists: Wnt3a reporter inhibition | shares compounds with Gli-Sufu antag | Wnt-LIGHT cells, Wnt3a-driven luciferase reporter, luminescence | inhibition, % at 6.25 µM | 20% of 2,500 active;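 active = mean inhibition above about 25%, limit read from the data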
TAG conf – triacylglycerol accumulation inhibition, confirmation. shares compounds with TAG inh. H9c2 lipid accumulation, Nile Red fluorescence; cells loaded with 200 µM oleic acid. inhibition, % at 12.5 µM. 71% of 990 active;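 active = mean inhibition across replicates of 40% or more; inactive = mean inhibition below 40%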
VP16 Luc counter – VP16 inhibition counter-screen for COUP-TFII. shares compounds with COUP-TFII inh. HEK293 Gal4-VP16 luciferase reporter, luminescence. inhibition, % at 8.5 µM. 25% of 2,500 active; in the data active = inhibition above about 13%
COUP-TFII conf – COUP-TFII (NR2F2) inhibition, confirmation assay; 45% of 2,500 active; HEK293 NGFI-A luciferase reporter, luminescence; inhibition, % at 8.5 µM; shares compounds with COUP-TFII inh; AID 687008;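 active = mean inhibition over three repeats above a set limit taken from the earlier primary screen, cut at about 38% in these data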
Numbers stand for hits; – = inactive; · = no result shown.

SMILES	TAG inh	Jurkat NFkB inh	Gli-Sufu antag	697 NFkB inh	COUP-TFII inh	H9c2 protect	Gli antag conf	SufuKO cytotox	Wnt3a counter	others
Cc1ccc(C)c(S(=O)(=O)N2CCN(C(=O)Cc3ccccc3)CC2)c1	–	–	–	–	–	–	·	·	·
Cc1ccc(CONC(=O)c2ccc(OC(F)F)cc2)cc1	–	–	–	–	–	–	·	·	·
O=C(C1=C[C@H](c2coc3ccccc3c2=O)C[C@H](OCc2ccc(CO)cc2)O1)N1CCN(Cc2ccc3c(c2)OCO3)CC1	–	–	–	–	–	–	–	–	–
O=C(C1CCCN1S(=O)(=O)c1cccc2nsnc12)N1CCN(c2ccc(F)cc2)CC1 (stereo not drawn)	·	–	58	–	–	–	–	–	–
Cc1cc(S(=O)(=O)NCc2ccncc2)c(C)cc1Br	–	–	66	–	61	–	62	–	38	VP16 Luc counter=–;COUP-TFII conf=56
Cn1c(CCN2CCN(c3ccccn3)CC2)nc2cc(NC(=O)COc3ccc(Cl)cc3)ccc21	·	–	61	–	61	–	–	–	29	VP16 Luc counter=–;COUP-TFII conf=59
O=C(NCCCN1CCOCC1)c1ccc(S(=O)(=O)Nc2ccccc2F)cc1	–	–	89.6	–	–	–	–	–	–
NCCC(=O)Nc1ccc(Cl)cc1C(=O)c1ccc[nH]1	·	·	·	·	–	·	·	·	·
COC(=O)Cc1nnn2c1[C@@H](C)[C@@H](c1ccccc1Br)OC[C@H](C)C2	·	·	·	·	–	·	·	·	·
Cc1cccc(N2CCN(C(=O)c3cc(S(=O)(=O)N4CCOCC4)cn3C)CC2)c1C	–	–	–	–	–	–	·	·	·
Cc1ccc(-c2nc(C3CCCN(S(=O)(=O)c4ccccc4)C3)no2)cc1 (stereo not drawn)	·	·	·	·	–	·	·	·	·
CCC(C(=O)Nc1ccc2c(c1)OCCO2)n1c(=O)[nH]c2ccccc2c1=O (stereo not drawn)	·	–	–	–	–	–	–	–	48.1
COc1ccc(-c2cn(-c3ccccc3)c3[n+]2CCS3)cc1	·	–	81	–	50	–	82	33	30	VP16 Luc counter=–;COUP-TFII conf=–
O=C(Nc1ccncc1)c1cccc(S(=O)(=O)N2CCc3ccccc32)c1	–	–	56	–	61	–	55	–	40	VP16 Luc counter=–;COUP-TFII conf=45
CCCCCCCCN1C(=O)[C@@H](CC(=O)N2CCSCC2)C[C@@]2(C(=O)OC)C1=C[C@H](C(C)C)O[C@@H]2C1CC1	·	·	·	·	–	·	·	·	·
O=C1NC(c2cccc3ccccc23)Nc2ccc(Cl)cc21 (stereo not drawn)	52	·	61	·	–	–	59	64	–	TAG conf=–
COc1ccc(N2CCN(C3CCCN(S(=O)(=O)c4ccc(C)cc4C)C3)CC2)cc1 (stereo not drawn)	·	–	60	–	–	–	–	–	–
CCc1ccc(/C=C2\SC(=S)N(CCCC(=O)NC3=NCCS3)C2=O)cc1	–	·	·	·	–	–	·	·	·
CCN(CC)S(=O)(=O)c1ccc(N2CCN(c3ccccc3OC)CC2)c(N)c1	·	–	66	–	48	–	78	28	32	VP16 Luc counter=–;COUP-TFII conf=–
CCc1ccc(CN2CCC(C(=O)Nc3ccc(Oc4ccccc4)nc3)CC2)o1	·	–	–	–	–	–	·	·	·
OCC1OC(n2ccc3c(NO)ncnc32)C(O)C1O (stereo not drawn)	–	·	75	·	47	–	60	54	69	VP16 Luc counter=27;COUP-TFII conf=–
CCc1ccc(CN(C)C(=O)c2cc(COc3cccc4cnccc34)on2)cc1	·	–	65	–	66	–	62	25	–	VP16 Luc counter=–;COUP-TFII conf=57
COc1ccc(Cc2n[nH]c(=S)o2)cc1	56	–	–	–	–	–	–	–	–	TAG conf=–
Cc1ccc2c(c1)[nH]c1c(N3CCN(Cc4ccccc4)CC3)ncnc12	·	–	68	–	67	–	63	30	–	VP16 Luc counter=–;COUP-TFII conf=40
O=C(Nc1ccc(N2C(=O)CC(c3ccccc3)C2=O)c(Cl)c1)c1ccccn1 (stereo not drawn)	·	·	·	·	–	·	·	·	·
SMILES	TAG inh	Jurkat NFkB inh	Gli-Sufu antag	697 NFkB inh	COUP-TFII inh	H9c2 protect	Gli antag conf	SufuKO cytotox	Wnt3a counter	others
CCOC(=O)N1CCC(NC(=O)C2CCCN(Cc3nc(-c4cccc(Cl)c4)oc3C)C2)CC1 (stereo not drawn)	–	–	–	–	48	–	60	34	–	VP16 Luc counter=–;COUP-TFII conf=–
Cc1nc(SCC(=O)N2CCN(c3ccccc3)CC2)n[nH]1	·	–	–	–	–	–	·	·	·
COC(=O)[C@]12C[C@H](CC(=O)NCc3ccc(OC)c(OC)c3)C(=O)N(Cc3cccc4ccccc34)C1=C[C@H](C(C)(C)C)O[C@@H]2C	·	·	·	·	–	·	·	·	·
Cc1ccc(NC(=O)Cc2ccc(F)cc2)c(S(=O)(=O)N2CCOCC2)c1	·	·	·	·	–	·	·	·	·
O=[N+]([O-])c1cncc2[nH]cnc12	·	·	·	·	–	·	·	·	·
Cc1cc(NC(=O)COC(=O)CCC(=O)c2ccc(F)cc2)no1	–	–	–	–	–	–	·	·	·
Cc1nc2ccc(NC(=O)c3cc(S(=O)(=O)N(C)c4ccccc4)ccc3Cl)cc2s1	·	·	75	·	78	–	73	26	53	VP16 Luc counter=–;COUP-TFII conf=69
COc1ccccc1-c1cc(C(F)(F)F)nc(S(=O)(=O)CCCC(=O)NCc2ccc(F)cc2)n1	–	–	–	–	–	–	·	·	·
COc1ccc(CNS(=O)(=O)/C=C/c2ccccc2CNC(=O)OC(C)(C)C)cc1	·	·	·	·	–	·	·	·	·
CCC1(O)CC2CN(CCc3c([nH]c4ccccc34)C(C(=O)OC)(c3cc4c(cc3OC)N(C=O)C3C(O)(C(=O)OC)C(OC(C)=O)C5(CC)C=CCN6CCC43C65)C2)C1 (stereo not drawn)	52	·	–	·	–	–	63	65	–	TAG conf=57
O=C1N(c2cccc3ccccc23)C(c2ccccc2)N2CCCN12 (stereo not drawn)	·	–	81	–	–	–	–	–	–
CC(CCN1CCC(C(O)(c2ccccc2)c2ccccc2)CC1)Oc1cccc(Br)c1 (stereo not drawn)	·	·	·	·	–	·	·	·	·
COc1cccc(CN(C)C(=O)c2cccc(S(=O)(=O)N3CCN(c4ccc(F)cc4)CC3)c2)c1OC	–	–	–	–	59	–	50	33	–	VP16 Luc counter=–;COUP-TFII conf=39
CCN(CC)C(=O)CC[C@@H]1CC[C@]2(CCCN(Cc3cccc4ccccc34)C2)O1	·	·	·	·	–	·	·	·	·
CCOC(=O)C1(Cc2cccc(OC)c2)CCN(C/C=C/c2ccc(OC)cc2)CC1	–	–	–	–	–	–	–	28	–
